Dicer processing – inhibitors of Dicer pre-microRNA processing, primary screen, biochemical, cat-ELCCA, chemiluminescence; cat-ELCCA pre-miR-21 Dicer processing; hits give high values; z-score at 25 µM; 6% of 47,000 active; Endoribonuclease Dicer (Homo sapiens), Q9UPY3; in the data active = z-score above about 3, passing the limit was not always enough;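 note: higher signal means more uncleaved substrate so more Dicer inhibition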
A number is an active result; i = inactive. Shown is part of a subset that was picked to be rich in hits.

SMILES	Dicer processing
CCOC(=O)c1cnc(SCc2cccc(C(F)(F)F)c2)nc1N	i
COC(=O)c1cc(NS(=O)(=O)c2ccc(Br)cc2)cc(C(=O)OC)c1	3.9
Cc1cccc(C2Nc3cccc4cccc(c34)N2)c1	3.6
O=C(Nc1cccnc1)c1cc2n(n1)C(C(F)(F)F)CC(c1ccc(Br)cc1)N2 (stereo unspecified)	4.7
CC1=C(C(=O)OCC2CCCO2)C(c2cccc(Br)c2)C2=C(CC(C)(C)CC2=O)N1 (stereo unspecified)	i
COc1ccc(NC(=O)c2cc3n(n2)C(C(F)(F)F)CC(c2ccco2)N3)cc1OC (stereo unspecified)	i
Cc1ccc(/C(O)=C2\C(=O)C(=O)N(CCCn3ccnc3)C2c2ccc(Cl)cc2)cc1 (stereo unspecified)	i
O=c1[nH]c2ccccc2c2ccccc12	i
O=C(Nc1ccc(OC(F)(F)F)cc1)c1c(-c2ccccc2)nnc2ccccc12	29
Cc1cc(C)c2c(c1)-c1cc(C)nn1C(c1ccccc1O)N2 (stereo unspecified)	i
CCOC(=O)C1=C(C)NC2=C(C(=O)CCC2)C1c1ccc(Cl)cc1 (stereo unspecified)	i
COc1ccc2cc(-c3ccno3)ccc2c1	i
CCN(/C=C/c1nnnn1-c1ccc(Br)cc1)CC	i
Cc1nc(-c2ccc(S(=O)(=O)N3CCCN(c4ccc(C(F)(F)F)cn4)CC3)s2)cs1	i
CC1(C)CC(=O)c2cc(OCc3ccc([N+](=O)[O-])cc3)c(OCc3ccc([N+](=O)[O-])cc3)cc2O1	i
CCn1nc(C)cc1C(=O)NNC(=S)NC	i
Cc1cc(F)ccc1S(=O)(=O)N(C(=O)C(C)C)c1ccc2oc(=O)sc2c1	5
CCOC(=O)c1c(NC(=O)COc2ccccc2Cl)sc2c1CCC2	i
Cc1c(Cl)cccc1NC(=S)N1C(C)CCCC1C (stereo unspecified)	i
O=[N+]([O-])c1cc(C(F)(F)F)c(N2CCCCC2)cc1N1CCCCC1	i
Cc1cc(=O)n2ncnc2n1CC(=O)NN	3.1
Cc1ccc(-c2nc(NC(=O)c3ccc(C(F)(F)F)cc3)sc2C)cc1Cl	i
CC(C)(C)C(=O)c1cn(CC(=O)N2CCCC2)c2ccccc12	i
CCOC(=O)C1=C(C)Nc2nc3ccccc3n2C1c1cccc(O)c1 (stereo unspecified)	i
CC1(C)NC(=O)N(CC(O)CN(c2ccccc2)S(=O)(=O)c2ccccc2)C1=O (stereo unspecified)	i
SMILES	Dicer processing
Cc1ccc2cccc(NS(=O)(=O)c3ccccc3)c2n1	i
Cc1cc(C)c2c(c1)-c1cc(C)nn1C(c1cccc(O)c1)N2 (stereo unspecified)	i
Cc1occc1C(=O)Nc1ccc(N(C)C)cc1	i
COc1ccc(-c2cnc(NCc3cc(Cl)ccc3O)n2C)cc1	i
C=CCN1C(=O)C2(/C(=C(/O)c3ccc(F)cc3)C(=O)C(=O)N2CCCOC)c2ccccc21 (stereo unspecified)	i
O=C(O)CCCCC(=O)Nc1ccc(Br)cn1	i
O=C(CCSc1nc(-c2ccc3c(c2)OCO3)cc(C(F)(F)F)n1)N1CCOCC1	i
COc1ccc(OC)c(S(=O)(=O)N2CCN(C)CC2)c1	i
CC(Sc1nc2ncnc(N)c2[nH]1)C(=O)O (stereo unspecified)	i
C/C(Nc1ccc([N+](=O)[O-])cc1)=C1/CCOC1=O	i
FC(F)(F)c1cc(-c2ccc3c(c2)OCO3)n[nH]1	i
CCC(C(N)=O)(c1ccccc1)c1ccc([N+](=O)[O-])cc1 (stereo unspecified)	i
Fc1ccc(-c2csc(Nc3ccccc3Cl)n2)cc1	i
CCCN1C(=O)C(O)(CC(=O)c2ccccn2)c2ccccc21 (stereo unspecified)	i
C=CCN1C(=O)C2(/C(=C(/O)c3ccc(Cl)cc3)C(=O)C(=O)N2CC2CCCO2)c2ccccc21 (stereo unspecified)	i
CC(=O)NNC(=O)c1c(C)nc2cc(C)ccn12	i
CCCCCOC(=O)C1=C(C)NC2=C(C(=O)CCC2)C1c1ccc(OC)c(Br)c1 (stereo unspecified)	i
O=S(=O)(NCc1ccccn1)c1cccc2ccccc12	i
CCOc1ccc(N2CCCn3c2nc2c3c(=O)n(CC(=O)O)c(=O)n2C)cc1	i
CC1=C(C(=O)OCC(C)C)C(c2cccs2)C2=C(CCCC2=O)N1 (stereo unspecified)	i
Cc1ccc(-c2nnc3c4ccccc4c(C)nn23)cc1NC(=O)CSc1nc2ccccc2o1	i
CCOC(=O)c1nn(-c2ccccc2)c(=O)c2c(N)c(C#N)c(-c3ccccc3)cc12	i
COc1cc(C=Nc2ccc3oc(=O)ccc3c2)cc(OC)c1OC	i
CC1(C)CC(=O)C2=C(C1)NC1=C(C(=O)c3ccccc31)C2c1ccc([N+](=O)[O-])o1 (stereo unspecified)	5.5
CCCC(=O)c1cc2cc(Br)cc(Br)c2oc1=O	i
SMILES	Dicer processing
CSc1ccc(CN2CCN(S(=O)(=O)c3ccc4ccccc4c3)CC2)cc1	3.4
CCN(CC)CCn1c(NCc2ccc(N(C)C)cc2)nc2ccccc21	4.4
O=C(c1ccncc1)N(c1cc2sc(=O)oc2c2ccccc12)S(=O)(=O)c1ccc(F)cc1	i
O=C(NCc1ccco1)c1cc2n(n1)C(C(F)(F)F)CC(c1ccc(Br)cc1)N2 (stereo unspecified)	3.5
O=C(O)c1cc2cccc([N+](=O)[O-])c2[nH]1	132
c1cnc2sc(-n3cccc3)nc2c1	i
COC(=O)c1sccc1N/N=C/c1ccc(C#N)cc1	i
Cc1noc(C)c1NC(=O)NCc1cc2ccccc2s1	i
COc1ccc(/C(C#N)=C/c2cn[nH]c2)cc1	i
Cc1cc(C(=O)Nc2ccccc2)oc(=O)c1	i
NC(Cc1c[nH]c2ccccc12)C(=O)O (stereo unspecified)	i
O=C(O)c1c(-c2ccccc2)nnc2ccccc12	i
O=C(O)C1=C(C(=O)Nc2ccccc2)CCCC1	i
Cc1cc(C)n2c(SC3CCCCC3NS(=O)(=O)c3ccccc3)nnc2n1 (stereo unspecified)	i
Cn1nccc1NC(=O)c1nccnc1C(=O)O	i
COC(=O)c1ccc([N+](=O)[O-])cc1Cl	i
c1ccc(CCN2Cc3ccccc3C2)cc1	i
Cc1ccc2c(Cl)c(C(=O)Nc3nc(C)c(C)s3)sc2c1	3.6
CCCn1c(NCc2ccncc2)nc2ccccc21	i
N#Cc1ccc(-c2ccccc2)nc1SCC(=O)OCc1ccccc1	i
CC1(C)NC(=O)N(CC(O)CN(Cc2ccccc2)Cc2ccccc2)C1=O (stereo unspecified)	3
O=C(O)/C=C/C(=O)NC1CCN(c2nccc(C(F)(F)F)n2)CC1	i
CCOC(=O)C1CCN(C(=S)NC2CC3C=CC2C3)CC1 (stereo unspecified)	i
c1ccc2c(c1)CCCc1cc(NCCN3CCOCC3)nnc1-2	i
O=C(Nc1ccccc1)OC1CCSC1 (stereo unspecified)	i
SMILES	Dicer processing
O=C(Nc1ccccc1S(=O)(=O)Cc1cccc(C(F)(F)F)c1)c1ccc(Cl)cc1	i
Cc1nc(C(F)(F)F)ccc1C(=O)NCCNC(=O)OC(C)(C)C	4.4
O=C(O)CCC(=O)N1CCCc2ccccc21	i
O=C1OC(c2ccccc2)(c2ccccc2)c2ccccc21	i
Cn1cc(Br)c(NS(=O)(=O)c2ccccc2C(F)(F)F)n1	i
CCOC(=O)c1c(C)oc(-c2ccccc2)c1S(=O)(=O)N1CCN(c2ncc(C(F)(F)F)cc2Cl)CC1	i
FC(F)(F)c1cccc(CSc2ncc(C(F)(F)F)cc2C(F)(F)F)c1	3
FC(F)(F)Oc1ccc(-n2ccc(-c3ccccc3)nc2=S)cc1	i
Cc1ccccc1-n1c(=S)[nH]c2sc(-c3ccccc3)cc2c1=O	i
COc1cc(/C=C2\CCCCC2=O)cc(OC)c1OC	i
Cc1ccc(CSc2ssc(=S)c2-c2ccccc2)cc1	i

Screens (PubChem)
